# Source: PubChem BioAssay (National Center for Advancing Translational Sciences (NCATS))
# HTT ATP protect: qHTS Multiplex Assay to Identify Dual Action Probes in a Cell Model of Huntington: Cytoprotection (ATP). PC12 HTT-Q103 induced, cytoprotection, ATP luminescence, 40 h. Potency, µM (titrated, usually from 56.4 µM), for inactives: cytoprotection (ATP increase), most hits filed as activators. 0.14% of 230,000 active; further: potency means the concentration at half of the fitted maximal effect; % of control where 0% means no effect; nearly all actives have a fitted effect of over 45% in size
#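 PC12 cells with ecdysone-inducible HTT exon 1 Q103-GFP, induced with 100 nM tebufenozide and co-treated with library compounds in a dose series (1536-well, 1500 cells/well). Cytoprotection read as ATP content by ATPlite luminescence.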
# HTT aggregate: qHTS Multiplex Assay to Identify Dual Action Probes in a Cell Model of Huntington: Aggregate Formation (GFP); PC12 HttQ103-GFP aggregates, Acumen cytometry, 40 h; Potency, µM (top dose mostly 46.1 µM), for the others: at the highest dose activity change, negative = inhibition, actives largely listed as inhibitors; 1.1% of 220,000 active; further: potency means the concentration at half of the fitted maximal effect; on the % scale 0 is the no-effect control and ±100 the full control effect; nearly all actives have a fitted effect of over 60% in size
#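 Huntingtin Q103 exon 1–GFP aggregates in induced PC12 cells (100 nM tebufenozide) were quantified by cytometry from lysates, with compounds dosed in titration.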
# IMPase Li cell: qHTS Assay for Identifying the Cell-Membrane Permeable IMPase Inhibitors: Potentiation with Lithium; Potency, µM (top dose mostly 59.4 µM), without a hit: top-dose activity, negative = IMPase inhibition, hits mostly inhibitors; 0.35% of 210,000 active; CHO-M1 cells, IP1 TR-FRET (IP-One), carbachol + lithium; AID 1457, 2008;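 further: IP1 builds up when IMPase is blocked and the TR-FRET signal falls; potency means the concentration at half of the fitted maximal effect; plate controls were basal vehicle for no effect and high inhibitor control for full effect; nearly all actives have a fitted effect of over 50% in size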
#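 CHO cells stably expressing M1 receptor (2000/well) were cultured 16–30 h, then exposed to compounds with a small lithium addition for 30 min at 37C. IP1 was measured by TR-FRET competition; AC50 from Hill fits.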
# IMPase inh: qHTS Assay for Identifying the Cell-Membrane Permeable IMPase Inhibitors. Inositol monophosphatase 1 (Rattus norvegicus), P97697. CHO-M1 cells, IP1 accumulation, HTRF TR-FRET ratio. inhibition (IP1 accumulation), % at 46.1 µM. 120,000 tested, under 10 active. AID 901, 2007; active means well fitted curve in the direction sought with a large enough effect in the signal ratio, not every such curve was filed as active; inconclusive means small, poorly fitted or top-dose-only effect, or a change in a side signal; inactive means no such curve, though single readings can be large or run the other way; the % refers to the signal ratio;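 further: cells stimulated with carbachol in lithium chloride buffer; plate controls were DMSO basal wells for no effect and reference inhibitor wells for full effect; higher means more IMPase inhibition seen as more IP1 and lower FRET ratio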
# Target sequence (P97697 whole entry, looked up): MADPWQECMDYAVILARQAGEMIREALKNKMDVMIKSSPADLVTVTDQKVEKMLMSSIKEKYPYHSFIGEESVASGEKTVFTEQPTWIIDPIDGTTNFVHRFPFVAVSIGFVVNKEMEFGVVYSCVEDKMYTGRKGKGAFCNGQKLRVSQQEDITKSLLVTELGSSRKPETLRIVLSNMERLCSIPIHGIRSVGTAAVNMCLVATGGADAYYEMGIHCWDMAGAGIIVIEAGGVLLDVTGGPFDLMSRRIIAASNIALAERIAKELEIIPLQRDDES
#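 CHO-M1 cells (CHO stably expressing M1 receptor), compound up to 46 uM final, stimulated with carbachol (50 uM as added) in buffer with 50mM LiCl, pH 7.4, 30 min at 37C. Cytosolic IP1 read by TR-FRET; AC50 from Hill fits.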
# ALDH1A1 block: qHTS Assay for Inhibitors of Aldehyde Dehydrogenase 1 (ALDH1A1) | Potency, µM (series often up to 75.3 µM), for inactives: at the top dose activity, negative = inhibition, usual class: inhibitors | Aldehyde dehydrogenase 1A1 (Homo sapiens), P00352 | 7.3% of 220,000 active | Purified ALDH1A1, NADH fluorescence, propionaldehyde substrate; active means well fitted inhibition curve with a large enough effect, not every such curve was filed as active; inconclusive means small, poorly fitted or top-dose-only effect, or another doubt; inactive means no such curve, though single readings can be large or run the other way;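 further: potency means the concentration at half of the fitted maximal effect; plate controls were no enzyme wells and a reference inhibitor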
# HPGD inh: qHTS Assay for Inhibitors of HPGD (15-Hydroxyprostaglandin Dehydrogenase); Potency, µM, for the others: at the highest dose activity change, negative = inhibition, actives largely listed as inhibitors; purified HPGD, NADH fluorescence kinetic, PGE2 substrate; 4.3% of 150,000 active; 15-hydroxyprostaglandin dehydrogenase [NAD(+)] (Homo sapiens), P15428; active means well fitted inhibition curve with a large enough effect, not every such curve was filed as active; inconclusive means small, poorly fitted or top-dose-only effect, or another doubt; inactive means no such curve, though single readings can be large or run the other way; further: potency means the concentration at half of the fitted maximal effect; on the % scale 0 is the no-effect control and ±100 the full control effect
# Target sequence (P15428 whole entry, looked up): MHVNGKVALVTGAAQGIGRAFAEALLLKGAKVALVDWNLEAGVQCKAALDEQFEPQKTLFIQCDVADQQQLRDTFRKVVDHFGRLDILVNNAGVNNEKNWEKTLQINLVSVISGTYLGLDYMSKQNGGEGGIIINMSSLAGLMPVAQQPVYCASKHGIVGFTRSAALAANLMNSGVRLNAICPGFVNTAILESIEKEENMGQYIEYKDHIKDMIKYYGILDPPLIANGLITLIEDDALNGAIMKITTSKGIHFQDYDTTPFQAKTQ
#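 NADH formation kinetics: reaction with 30 uM PGE2 and 1 mM NAD+ (final), 20 nM enzyme, Tris-HCl pH 8 with Tween 20, after 15 min compound preincubation at room temperature. Fluorescence change, last versus first of five reads.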
# An asterisk follows results filed as active; ? = inconclusive; · = not tested or not shown; [ ] = remark or other dose. Sampled rows, rich in hits. Any-hit rate of the full collection: about 9.4%. Unless noted, the call rests on the fitted dose curve; in most records, active means well fitted curve in the direction sought with a large enough effect; inconclusive means small, poorly fitted or top-dose-only effect, or another doubt; inactive means no such curve, though single readings can be large; an effect the other way counts as inactive or inconclusive.
SMILES,HTT ATP protect,HTT aggregate,IMPase Li cell,IMPase inh,ALDH1A1 block,HPGD inh
CC(NC(=O)COc1cccc(Br)c1)C(=O)O (configuration not stated),-27%,-5%,·,-4,-10%,·
O=C(c1ccc2ccccc2c1)N1CCN(c2ccc([N+](=O)[O-])c(N3CCOCC3)c2)CC1,-24%,?,-8%[38.3 µM],-2,?,-17%
COc1ccc(Cl)cc1NC(=O)Cn1cccc1,-16%,0%,2%[38.3 µM],7,13µM*,-16%
FC(F)(F)c1ccccc1-c1cc(NCc2cccs2)ncn1,5%,·,7%,·,-5%,·
COc1ccc2cc(C(c3nnnn3Cc3ccc(F)cc3)N3CCCCCC3)c(=O)[nH]c2c1 (configuration not stated),-17%,0%,32%[38.3 µM],-13,?,?
O=S(=O)(c1ccc2c(c1)OCCO2)N(Cc1ccc(F)cc1)Cc1nnc(-c2cccs2)o1,-2%[10 µM],11%,16%[38.3 µM],17,4µM*,4.5µM*
COc1ccc(NC2=C(c3ccc(OC)cc3)C(=O)c3ccccc32)cc1,-14%[10 µM],-10%,7%,·,14%,-8%
CC(C)[C@H](NC(=O)c1ccccc1Cl)C(=O)OCc1cc(=O)n2cc(Br)ccc2n1,-25%,19%,11µM*,·,?,·
COc1ccc(Cl)cc1NC(=O)CN1CCCC1,0%,-7%,13%,·,10µM*,·
C=CC[C@@H]1C=C[C@H](O/N=C(\C)CCN2CCCc3nc(C)c(C)cc32)[C@H](CO)O1,-1%[10 µM],·,·,·,?,·
C[C@]1(C(=O)NCC2CC2)C=C[C@@H](Cc2ccccc2)N1C(=O)c1ccccc1,?,·,-11%,·,-2%,-12%
CCCCOC(=O)c1ccc(NS(=O)(=O)c2c(C)nc3scc(C)n3c2=O)cc1,·,·,·,6,·,·
COc1ccc(NC(=O)c2cc(S(=O)(=O)N3CCOCC3)cs2)cc1,1%[10 µM],-2%[9.22 µM],0%,·,-2%,·
O=C(NC(=S)Nc1cc(Cl)ccc1O)c1cccc(Br)c1,0%[10 µM],-12%[9.22 µM],·,·,9.5µM*,·
COc1ccc(OC)c(C2=NOC(C(=O)Nc3cc(C)on3)C2)c1 (configuration not stated),6%[10 µM],-16%[9.22 µM],·,·,·,·
Cc1c(C)n(CC(O)CN2C(=O)c3ccccc3S2(=O)=O)c2ccccc12 (configuration not stated),5%,-31%,33%[38.3 µM],1,14µM*,20µM*
N#Cc1ccc(-c2ccc(F)cc2)nc1SCC(=O)Nc1sc2c(c1C#N)CCC2,-23%,-5%,?,5,25µM*,?
O=C(CSc1nc2ccc(Cl)cc2[nH]1)c1ccc2c(c1)OCO2,-26%,2%,5%[38.3 µM],13,18µM*,-16%
CC(=O)Oc1cc(OC(C)=O)c2c(c1)OC(c1ccc(OC(C)=O)c(OC(C)=O)c1)C(OC(C)=O)C2 (configuration not stated),·,·,12%,·,4%,3%
COc1ccc(Cn2cccc(NC(=O)Nc3cccc(OC)c3)c2=O)cc1,-1%[10 µM],-27%[9.22 µM],·,·,·,·
O=C(Nc1ccc(Cl)cc1)c1cccc(N2C(=O)C3C4CCC(C4)C3C2=O)c1 (configuration not stated),5%[10 µM],2%,-6%,·,9%,32µM*
Cc1ccc(C(=O)/C=C\C(=O)c2ccc(C)cc2)cc1,7%[10 µM],?,12%,·,7.1µM*,2.2µM*
COc1cc(OC)c(C2CC(=O)N3CN(c4ccccc4)CSC3=C2C#N)cc1OC (configuration not stated),-18%[0.074 µM],30%,-3%[38.3 µM],-4,8.9µM*,10µM*
Cc1cc(=S)[nH]c2ccccc12,12%,10%,-18%[38.3 µM],-6,?,14µM*
COc1ccc(/C=C/c2cc(-c3ccc(C)cc3)o[n+]2C)cc1,-69%,4.5µM*,5%[38.3 µM],12,?,?
SMILES,HTT ATP protect,HTT aggregate,IMPase Li cell,IMPase inh,ALDH1A1 block,HPGD inh
Oc1ccc(/C=N/Nc2nc(N3CCCC3)nc(N3CCCC3)n2)cc1O,-34%[10 µM],-19%[9.22 µM],15%,·,13µM*,·
COc1ccc(N(C(=O)c2ccccc2C)S(=O)(=O)c2ccc3c(c2)n(C)c(=O)n3C)cc1,·,·,·,3,·,·
CC1CCCC/C1=N\NC(=S)Nc1ccccc1 (configuration not stated),-15%,-10%,-5%,·,?,·
COCCN(C(=S)Nc1c(C)cccc1C)C(C)c1cccnc1 (configuration not stated),-4%[10 µM],-4%,-1%,·,11%,-3%
c1ccc(-c2cccc(N3CC[C@@]4(CCCNC4)C3)c2)cc1,-111%,·,9%,·,?,-14%
COc1ccccc1-n1cnc2cc(C(=O)NC3CCCC3)ccc21,11%[10 µM],?,14%,-10,3%,16µM*
COc1c(O)cc2c(-c3ccccc3)cc(=O)oc2c1OC,·,·,-6%,·,?,-25%
O=C(C1CCC(CNS(=O)(=O)c2cccc3nsnc23)CC1)N1CCN(c2ccccn2)CC1 (configuration not stated),-6%,-18%,11%,·,-4%,·
CCCCCCCCCCCCCCCCOCC(CO)OC (configuration not stated),-5%,·,19%,·,1%,-6%
Cc1ccccc1C(=O)Nc1ccc2c(c1)OCO2,-98%,-5%,-18%[38.3 µM],12,-5%,18µM*
Cc1c(S(=O)(=O)Nc2ccc3c(c2)OCCO3)c(=O)n(C)c(=O)n1C,-6%,-8%,45%[38.3 µM],3,-4%,-14%
O=C(c1ccc(Br)cc1)N1CCCC1,-4%,17%,-11%[38.3 µM],-6,-7%,7.9µM*
